Only some compounds are listed: those with a hit (about 19% of all), similar ones and a draw of the others.
Pf growth 96h = P. falciparum growth inhibition at 96 hour, primary screen for plastid delayed-death inhibitors; P. falciparum luciferase reporter growth, 96 h; Potency, µM (titrated, usually from 28.7 µM), for the others: at the top dose activity change, negative = inhibition, hits mostly inhibitors; 320,000 tested, 6.9% active; further: potency means the concentration at half of the fitted maximal effect; on the % scale 0 is the no-effect control and ±100 the full control effect
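Delayed-death screen, second-generation endpoint: infected erythrocytes, 2% hematocrit, 0.05% parasitemia final; 96 hours at 37 C, 5% CO2; luciferase detection reagent; luminescence decrease equals reduced growth.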
Shiga inhibitor = blocks Shiga toxin action in Vero cells | Vero cells, Shiga toxin protein synthesis inhibition reporter | 290,000 tested, 9.2% active | inhibition, % at 38.7 µM; in the data active means inhibition mostly above about 28%, no sharp cut-off; inactive means mostly below about 43%; further: 0% is about no effect
CHX counter = counter-screen for Shiga toxin inhibitors: cycloheximide protein synthesis inhibition | 300,000 tested, 12% active | max response, % | AID 2314 | cell reporter, cycloheximide protein synthesis inhibition counterscreen; in the data active means max response mostly above about 13%, no sharp cut-off; inactive means mostly below about 14%; further: read at 38.3 µM for the half of the compounds with a filed dose; 0% is about no effect
Pf growth 48h = inhibits P. falciparum growth in the first generation, 48 h. P. falciparum luciferase growth in erythrocytes, 48 h. Potency, µM (titrated, usually from 28.7 µM), inactives show top-dose activity change, negative = inhibition, most hits filed as inhibitors. 310,000 tested, 5.9% active. AID 504832; further: potency means the concentration at half of the fitted maximal effect; on the % scale 0 is the no-effect control and ±100 the full control effect
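In quantitative HTS format, infected erythrocytes bearing luciferase-reporter parasites were treated for a single generation at 37 C. Luminescence after adding detection reagent served as the growth measure.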
Marburg entry inh = inhibitors of Marburg virus binding or cell entry | Marburg virus pseudotyped entry inhibition, cell reporter | Potency, µM (top dose mostly 37.8 µM), without a hit: top-dose activity change, negative = inhibition, most hits filed as inhibitors | 300,000 tested, 1.8% active; calls by dose curve; tested in HEK293 cells; further: potency means the concentration at half of the fitted maximal effect; on the % scale 0 is the no-effect control and ±100 the full control effect
Lassa entry inh = Lassa virus entry inhibition; Lassa virus pseudotype entry inhibition, cell reporter; Potency, µM (top dose mostly 37.9 µM), for the others: at the highest dose activity change, negative = inhibition, most hits filed as inhibitors; 300,000 tested, 1.2% active; AID 540256; calls by dose curve; tested in HEK293 cells; further: potency means the concentration at half of the fitted maximal effect; on the % scale 0 is the no-effect control and ±100 the full control effect; nearly all actives have a fitted effect of over 50% in size
Active calls of the source: *; i = inactive; ? = inconclusive; · = no result shown; [ ] = dose if it differs, or a comment. Unless noted, the call rests on the fitted dose curve; in most records, active means well fitted inhibition curve with a large enough effect; inconclusive means small, poorly fitted or top-dose-only effect, or another doubt; inactive means no such curve, though single readings can be large or run the other way.

SMILES	Pf growth 96h	Shiga inhibitor	CHX counter	Pf growth 48h	Marburg entry inh	Lassa entry inh
Cc1ccc(NS(=O)(=O)c2ccc3c(c2)NC(=O)CCS3)c(C)c1	10µM*	-4	-3	2.6µM*	?	-28%[46.1 µM]
Cc1onc(-c2ccccc2)c1C(=O)Nc1ccc2c(C)cc(=O)oc2c1	?	14	0	?	-12%	-9%
COc1ccc2oc(/C=C/N(C)C)c(C(=O)c3ccc(Cl)cc3)c2c1	?	-1	3	?	21µM*	?
COc1ccc(S(=O)(=O)N(C)CC(=O)N2CCCCCC2)cc1OC	9.3µM*	-10	5	-4%	1%	8%
Cc1nnc(SCC(=O)NC(C)(C)C)n1CCc1ccccc1	?	8	11*	11%	17%[46.1 µM]	-4%
CCc1c(C)sc(NC(=S)N2CCN(S(C)(=O)=O)CC2)c1C(=O)OC	15%	9	2	-5%	·	·
CC1CN(c2ccc([N+](=O)[O-])nc2)CC(C)O1 (configuration not stated)	2%	-5	14	-11%	3%[46.1 µM]	-7%
C=CCN1C[C@H](C)N([C@H](c2ccc(C(=O)N(CC)CC)cc2)c2cccc(OC)c2)C[C@H]1C	-25%	·	·	4.8µM*	·	·
COc1ccc(CNC(=O)c2cc3c(=O)n(Cc4ccc(OC)cc4)ccc3nc2C)cc1	·	·	·	·	·	-13%[46.1 µM]
CCOc1ccc(-c2cc(CCCC(=O)NCCc3ccccc3)no2)cc1	·	52	8	·	-6%	-12%
Cc1nc2sccn2c1P(c1c(C)nc2sccn12)c1c(C)nc2sccn12	?	-12	-1	8.3µM*	-23%	10%
COc1ccc(-c2csc(N(CC3CCCO3)C(=O)c3cccs3)n2)cc1 (configuration not stated)	-4%	20	3	·	?	?
O=C(CSc1nnc(-c2ccc(Cl)cc2)n1Cc1ccco1)c1cccs1	?	44*	58*	?	?	-26%
CCOC(=O)CNC(=O)C12CC3CC(C1)CC(c1ccc(C)cc1)(C3)C2	5%	-6	6	0%	1%[46.1 µM]	?
Cc1onc(-c2c(F)cccc2Cl)c1-c1nnc(-c2ccc(C(F)(F)F)cc2)o1	8.3µM*	-3	-1	8.3µM*	?	?
CCON1C(=O)CN(C(=O)OC)C1c1ccc(Cl)cc1Cl (configuration not stated)	-2%	-4	-4	-16%	-35%	-4%
CC(=O)Nc1c(Cl)cc2c(c1Cl)Cc1cc(N)ccc1-2	·	·	·	·	12%	1%
Cc1ccc(NC(=O)Cn2nnc(-c3ccccc3NC(=O)c3cccs3)n2)cc1	·	-4	13	13µM*	?	0.58µM*
CCN1C(=NCCCCO)N[C@@H](c2cccc(C(F)(F)F)c2)C(C(=O)OC)=C1C	?	-2	-2	?	-19%[14.2 µM]	·
CC(=O)Oc1ccc(C(=O)Nc2cccc(NC(=O)c3ccco3)c2)cc1	?	4	-2	31%	-8%	-26%
CN(C)S(=O)(=O)c1cccc(C(=O)NC2CCSc3ccccc32)c1 (configuration not stated)	12µM*	-12	-1	?	18%[46.1 µM]	2%[46.1 µM]
COc1cccc(NC(=O)c2cnc(SCC(=O)N3CCCc4ccccc43)n(C)c2=O)c1	·	·	·	·	·	15%[46.1 µM]
O=C(NCc1ccc(Cl)cc1)c1ccc(Cn2c(=O)c3cccn3c3cccnc32)cc1	·	·	·	·	·	22%[46.1 µM]
CCC(Cc1c(I)cc(I)c(O)c1I)C(=O)O (configuration not stated)	4%	·	·	-16%	·	·
COc1ccc(-n2c(C)cc(/C=C3\SC(=O)NC3=O)c2C)cc1	15%	58*	42*	·	?	18%
SMILES	Pf growth 96h	Shiga inhibitor	CHX counter	Pf growth 48h	Marburg entry inh	Lassa entry inh
CC1(C)N(O)C2CCCCC2N1O (configuration not stated)	?	17	13	0.037µM*	?	5%
COc1ccc(C2=NOC(C(=O)Nc3cc(C)on3)C2)cc1 (configuration not stated)	9.3µM*	-13	-7	·	·	·
COc1ccc(C(CNC(=O)c2cccc(NS(=O)(=O)c3ccc(C)c(F)c3)c2)N(C)C)cc1 (configuration not stated)	12µM*	·	·	?	?	?
C=CCN=C1NC(c2cccc(C(F)(F)F)c2)C(C(=O)OC)=C(C)N1Cc1ccccc1 (configuration not stated)	·	·	·	·	-25%[14.2 µM]	?
Cc1ccc(NC(=O)c2c(-c3c(F)cccc3Cl)noc2C)cc1F	?	52	6	9.3µM*	-10%	?
N#C/C(=C/c1ccc(N2CCOCC2)o1)c1ccc(Cl)cc1	218%	37	36*	160%	?	-6%
OC(COCc1ccccc1)Cn1cnc2ccccc21 (configuration not stated)	18%	-9	12	10%	2%	-2%
CN(C)c1ccnc(N(Cc2ccccc2)Cc2ccccc2)c1C#N	·	50*	29*	?	?	16%
COc1ccc(-c2csc(NC(=O)C3CC(=O)N(Cc4ccco4)C3)n2)cc1 (configuration not stated)	?	13	10	?	?	?
O=C(Cn1ncc2c1-c1ccccc1OC2)N1CCN(Cc2ccc3c(c2)OCO3)CC1	4.7µM*	-11	-6	·	-7%	·
Cc1c(O)cc2n(c1=O)-c1ccccc1C2(C)C	5%	-2	-2	-20%	16%	?
CCOc1cccc2sc(N(CCN(C)C)C(=O)c3ccc4ccccc4c3)nc12	-15%	-10	-1	-8%	?	-18%[46.1 µM]
O=C(c1ccc2c(c1)OCO2)C1CCCN(Cc2ccccn2)C1 (configuration not stated)	18%	2	-2	?	-11%[46.1 µM]	1%[46.1 µM]
CCOC(=O)C1CCCN(CCC(=O)Nc2ccccc2C)C1 (configuration not stated)	-1%	2	-1	0%	·	·
O=C(C[n+]1cccc(CNC(=O)c2ccc(OC(F)F)cc2)c1)c1ccccc1	?	-6	-4	-6%	20%[46.1 µM]	-8%
Cc1ccc(NC(=O)COC(=O)c2ccccc2Cl)cc1S(=O)(=O)N(C)C	0%	71*	32*	?	0%	5%
Cc1ccc(NC(=O)CCNC(=O)c2ccc(Cl)cc2)nc1	79%	74*	41*	42%	?	6%[46.1 µM]
CC(C)CCN1CCN(C2CCN(c3ccc4c(c3)OCO4)CC2)CC1CCO (configuration not stated)	?	-8	1	15%	?	-18%[46.1 µM]
CCOC(=O)c1sc2nc(C)nc(SCC(=O)NC3CCS(=O)(=O)C3)c2c1C (configuration not stated)	?	11	6	-20%	-23%	-9%
O=C(Cc1ccccc1)N1CCN(Cc2ccccc2Cl)CC1	4.1µM*	-5	-2	9%[0.00184 µM]	·	·
COc1ccc(C(=O)Nc2cccc(OC(=O)c3ccco3)c2)cc1	-26%	44	20*	75%	-12%[46.1 µM]	-17%
COc1ccccc1-n1c(-c2cccs2)nc2ccccc2c1=O	57%	49	13	?	·	·
c1ccc2c(c1)CC1(CCCCC1)n1nnnc1-2	-24%	-4	-1	-10%	-14%	10%

High-throughput results as filed in PubChem.
